# Laboratory results as given in ChEMBL document CHEMBL3433997, “St. Jude Leishmania screening dataset” (2016).
# Legend:
# Format in all cases: functional
# [1] = target: Solute carrier family 2, facilitated glucose transporter member 1 (Homo sapiens) (UniProt P11166); experiment: ST_JUDE_LEISH: Cytotoxicity at 2uM final concentration against transgenic Leishmania Mexicana promastigotes LmGLUT1 that are glucose transport deficient and complemented with the human glucose transporter GLUT1. Activity is measured by DNA content using SYBR green in vitro
# [2] = target: Hexose transporter 1 (Plasmodium falciparum) (UniProt O97467); experiment: ST_JUDE_LEISH: Cytotoxicity at 2uM final concentration against transgenic Leishmania Mexicana promastigotes LmPfHT that are glucose transport deficient and complemented with the Plasmodium falciparum hexose transporter. Activity is measured by DNA content using SYBR green in vitro
# [3] = target: Glucose transporter (Leishmania mexicana) (UniProt O61059); experiment: ST_JUDE_LEISH: Cytotoxicity at 2uM final concentration against transgenic Leishmania Mexicana promastigotes LmGT2 that are glucose transport deficient and complemented with the L. Mexicana glucose transporter 2. Activity is measured by DNA content using SYBR green in vitro
# Chain of Solute carrier family 2, facilitated glucose transporter member 1 (Homo sapiens) (P11166 whole entry): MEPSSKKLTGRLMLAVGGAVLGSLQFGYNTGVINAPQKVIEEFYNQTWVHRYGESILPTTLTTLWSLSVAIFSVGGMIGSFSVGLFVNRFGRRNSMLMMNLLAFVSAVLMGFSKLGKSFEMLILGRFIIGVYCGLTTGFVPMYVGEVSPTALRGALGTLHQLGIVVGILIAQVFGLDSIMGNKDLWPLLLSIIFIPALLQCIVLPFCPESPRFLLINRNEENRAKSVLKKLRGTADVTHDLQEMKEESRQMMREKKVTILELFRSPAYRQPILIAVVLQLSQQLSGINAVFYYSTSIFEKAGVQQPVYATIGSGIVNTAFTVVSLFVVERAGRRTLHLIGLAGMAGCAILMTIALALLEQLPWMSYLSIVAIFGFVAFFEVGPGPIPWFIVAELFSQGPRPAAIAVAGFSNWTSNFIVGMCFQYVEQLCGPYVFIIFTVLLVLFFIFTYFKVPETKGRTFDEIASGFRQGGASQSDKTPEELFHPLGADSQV
SMILES,inhibition [1],inhibition [2],inhibition [3]
CCc1c(CCNCC/C=C/CCNCCc2ccc(OC)c(OC)c2CC)ccc(OC)c1OC,0.84%,1.33%,-1.26%
COc1ccc(C2CC(=O)C3=C(C2)NC(C)=C(C(=O)OC(C)C)C3c2cccc(O)c2)cc1OC (stereo not drawn),4.15%,1.12%,1.71%
COc1ccc(CN2CCCN(Cc3cccc(NC(=O)c4ccc(Cl)c(Cl)c4)c3)CC2)cc1,2.61%,4.62%,0.01%
COc1ccc(C(=O)Nc2ccc3oc(-c4ccc(C(F)(F)F)cc4)cc3c2)cc1CCCN(C)C,1.78%,2.26%,0.34%
CN(Cc1ccc(C#N)cc1)C1CCN(c2cc(NC(=O)c3cccc(F)c3)ccn2)CC1,-1.86%,-1.81%,0.96%
COc1ccc(S(=O)(=O)N(c2cc(Br)cc3c2OCC3)S(=O)(=O)c2ccc(OC)c(N3CCN(C)CC3)c2)cc1N1CCN(C)CC1,0.39%,0.62%,0.55%
O=C(/C=C/c1ccc(Cl)c(Cl)c1)NCCCCCN1CCCN(C(=O)Nc2cc(Cl)cc(Cl)c2)CC1,3.31%,3.85%,6.4%
O=C(Nc1ccc(-c2csc3nccn23)cc1)c1ccc(Cl)cc1,5.5%,4.05%,-0.28%
COc1ccc(-c2cccc(CNC3CCN(C)CC3)c2)cc1S(=O)(=O)NCc1ccccc1,4.97%,4.06%,4.42%
COc1c(C2CCN(CCCCNC(=O)c3cccc(-c4ccc(C(F)(F)F)cc4)c3)CC2)ccc2c1CCCC2,2.51%,1.75%,11.1%
COc1ccc2ncc(F)c(CCN3CC[C@H](NCc4cc(C#N)c5c(c4)OCCO5)[C@H](O)C3)c2c1,42.4%,57.5%,70.8%
